WT yeast gro inh = growth inhibition of WT yeast, mitochondrial fusion screen; 190,000 tested, 2.1% active; mitochondrial fusion phenotypic screen, WT strain; inhibition, % at 10 µM; in the data active = inhibition above about 58%; tested in S. cerevisiae
KCC2 mod = modulates chloride dependent transport by human KCC2 | AID 1456 | KCC2 cells, thallium flux FluoZin-2 fluorescence | 190,000 tested, 2.2% active | Q9H2X9 | B-score of Tl+ flux slope (higher = more flux/activation; lower = inhibition) at 10 µM;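 active = thallium flux slope and its plate-corrected score both differing from the plate sample mean at a set confidence after two filtering rounds, in either direction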;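 also: slope of fluorescence scaled to starting intensity during 10 to 20 s after thallium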
ROMK mod = modulates human ROMK potassium channel activity; P48048; Tet-inducible ROMK, thallium flux fluorescence; actives lie on both sides; B-score at 10 µM; 130,000 tested, 2% active; AID 1918;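 active = signal ratio slope over the read window, or its plate-corrected B-score, at least 3 SD from the plate mean, either direction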;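 also: B-score of the F/F0 ratio slope over 7 to 12 s after thallium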
L major viab = Leishmania major promastigote growth inhibition | Leishmania major promastigotes, resazurin fluorescence viability | inhibition, % at 10 µM | 200,000 tested, 9% active | AID 1063; in the data active = inhibition above about 50%;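 also: promastigotes grown with compound for 44 hours at 28 °C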
Calpain2 inh = blocks pig calpain II enzyme activity; purified calpain II, fluorogenic peptide substrate, 30 min; inhibition, % at 16 µM; 220,000 tested, 0.37% active; AID 1236;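 active = inhibition above about 50%, limit read from the data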
A number is an active result; n = inactive; x = no result given. Only some compounds are listed: those with a hit (about 12% of all), similar ones and a draw of the others.

SMILES	WT yeast gro inh	KCC2 mod	ROMK mod	L major viab	Calpain2 inh
O=C(NC(=S)Nc1ccc(CN2CCCCC2)cc1)c1cccc(OCc2ccccc2)c1	71.7	n	n	84.2	n
CN1c2ccc(Cl)cc2C(=O)NC1c1ccc([N+](=O)[O-])s1 (stereo not drawn)	x	n	x	x	n
Cc1ccc(Br)cc1S(=O)(=O)N1CCN(c2ccccc2)CC1	n	n	x	n	n
CCOc1cccc(C(=O)NC(=S)Nc2ccccc2)c1	n	18.6	n	n	n
CC(C)(C(=O)Nc1nccs1)c1ccccc1	n	n	n	n	n
Cc1cc2ncn(/N=C/c3cccnc3)c2cc1C	61	x	n	n	n
COc1ccc(/C=C/C(=O)c2ccc(NC3=NCCCS3)cc2)cc1OC	n	n	n	100.3	n
Cc1occc1-c1nnc(SCC(=O)Nc2ccccc2)n1CCc1ccccc1	n	n	x	66	n
COc1ccc(-n2c(C)cc(-c3csc(NC(=O)c4ccc(S(=O)(=O)N(C)C)cc4)n3)c2C)cc1	n	n	n	62.8	n
CCC(=O)c1ccc(OCC(O)CN(C)C2CCCCC2)cc1 (stereo not drawn)	n	n	n	92	n
Cc1cccc(C2CC(c3ccc(Cl)cc3)Nc3nc(N)nn32)c1 (stereo not drawn)	n	n	x	64	n
S=C(NCC1CCCO1)NC12CC3CC(CC(C3)C1)C2 (stereo not drawn)	68	n	n	62	n
CC1=C(C(=O)OCc2ccccc2)C(/C=C/c2ccccc2)NC(=S)N1 (stereo not drawn)	69	n	x	n	n
Cc1ccc(C2C3CN(C(C)C)CC=C3C(C#N)=C(N)C2(C#N)C#N)cc1 (stereo not drawn)	n	x	-4.3	x	n
CC(=O)Nc1ccc(S(=O)(=O)Nc2nc3ccccc3nc2N2CCc3ccccc3C2)cc1	n	n	n	85	n
CC(=O)Nc1ccc(C(=O)Nc2nc(-c3ccccn3)cs2)cc1	n	n	n	64.4	n
Cc1ccccc1COC(=O)c1nn(-c2ccccc2)nc1N	61.6	n	x	n	n
O=C(N/N=C\C=C\c1ccc2c(c1)OCO2)C1COc2ccccc2O1 (stereo not drawn)	n	n	n	65	n
CN(C)S(=O)(=O)c1cccc(N=C2SCCN2Cc2ccccc2)c1	x	n	x	x	n
CCOC(=O)N1CCC(N2CCN(S(=O)(=O)c3ccc4ccccc4c3)CC2)CC1	n	n	n	98	n
CCN(c1ccccc1)S(=O)(=O)c1ccc(OC)c(NC(=O)CNC)c1	n	n	n	n	n
Cc1nn(-c2ccccc2)c(N)c1C(O)(CC(=O)C(F)(F)F)C(F)(F)F (stereo not drawn)	n	n	n	n	n
Nc1cc([N+](=O)[O-])ccc1N1C(=O)CCCC1=O	x	n	x	x	n
CC(=O)Nc1sc(NC(=O)c2ccc(Cl)cc2)nc1-c1cccs1	n	n	n	n	n
COc1ccc(N2C(=O)CS/C2=N\C(=S)Nc2ccccc2)cc1	x	n	x	x	n
SMILES	WT yeast gro inh	KCC2 mod	ROMK mod	L major viab	Calpain2 inh
CCCN(CCC)CCCNS(=O)(=O)c1cc(Br)cc2c1N(C(C)=O)CC2	n	n	n	87	n
COc1ccc(-n2c3c(cc(C(=O)Nc4ccc5c(c4)C(=O)NC5=O)c2=O)C(=O)CCC3)cc1	n	n	x	n	x
NS(=O)(=O)c1ccc(NC(=O)Nc2ccc(C(F)(F)F)cc2)cc1	x	n	x	x	n
CCn1c(SCC(=O)NC2CCS(=O)(=O)C2)nnc1-c1ccccc1 (stereo not drawn)	n	n	n	n	n
Cc1noc(C)c1S(=O)(=O)N(CCc1ccccc1)Cc1ccccc1	69.7	n	x	n	n
O=C(CSc1nnc(-c2cccs2)o1)Nc1cccc(S(=O)(=O)N2CCCCC2)c1	n	n	n	50.9	n
COc1ccc(Cn2cnc3c(N)c(C)c(C)cc32)cc1	n	n	n	n	n
COC(=O)N/N=C/c1cn(CCCOc2ccccc2)c2ccccc12	n	n	n	54	n
COCCn1c(SCC(=O)Nc2ccc(C)cc2C)nc2c(oc3ccccc32)c1=O	n	n	x	54	n
O=C(NC1CCCC1)C(c1ccc(F)cc1)N(Cc1ccccc1Cl)C(=O)CCl (stereo not drawn)	n	n	n	98	n
Cc1cccc(C)c1NC(=S)N(Cc1ccccc1)Cc1cccs1	73	n	n	58	n
CCOC(=O)c1sc2nc(CC(=O)OC)nc(N3CCN(c4ccccn4)CC3)c2c1C	n	n	n	n	n
NNc1ccc2c(C(F)(F)F)cc(C(F)(F)F)nc2n1	n	x	n	n	n
CCC(=O)Nc1nc2ccccc2n1Cc1ccc(Cl)cc1	n	n	n	99	n
O=C(CSc1ncnc2c1cnn2-c1ccc(Cl)cc1)NCc1ccc2c(c1)OCO2	n	20.8	x	52.1	n
Cc1cccnc1Nc1ncnc(N)c1[N+](=O)[O-]	n	n	n	n	n
CN(C)c1cc[n+](CC(=O)Nc2c(Cl)cc(Cl)cc2Cl)cc1	n	n	x	n	n
CC(C)N(C(=S)Nc1cccc(C(F)(F)F)c1)C(C)c1ccccn1 (stereo not drawn)	74	n	n	n	n
Cc1ccccc1N1CCN(C(=O)c2ccc(Oc3ccc(C(F)(F)F)cn3)cc2)CC1	75	x	x	n	n
CCOc1cc(/C=N/n2cnnc2)ccc1OS(=O)(=O)c1ccccc1	n	n	n	68.8	62.6
COCCCNC(=S)NC1CC2CCCC(C1)N2Cc1ccco1 (stereo not drawn)	99.1	x	x	n	n
COc1ccc2nc(C)c(C(=O)NN)cc2c1	n	n	n	n	n
CC1Cc2ccccc2N1C(=O)CSc1nnnn1C (stereo not drawn)	n	n	n	n	n
CC1CCN(CCC(=O)Nc2ccc3c(c2)CCC3)CC1	n	n	x	84	n
CC1CCCN(CC(=O)Nc2ccc(S(=O)(=O)N3CCCCC3)cc2)C1 (stereo not drawn)	n	n	x	91.6	n
SMILES	WT yeast gro inh	KCC2 mod	ROMK mod	L major viab	Calpain2 inh
Cn1nc(C(=O)Nc2sc3c(c2C#N)CCCC3)ccc1=O	n	n	n	n	n
CC(=O)N1N=C(c2ccco2)CC1c1cccs1 (stereo not drawn)	n	x	x	n	n
Cc1nn(S(=O)(=O)c2ccc(Cl)cc2)c(C)c1Sc1ccc([N+](=O)[O-])cc1	n	n	n	82	n
O=C(NCC1OCCCN1S(=O)(=O)c1cc(F)ccc1F)C(=O)NC1CCCCCC1 (stereo not drawn)	n	n	n	n	n
CNCCC1Sc2ccccc2Oc2ccccc21 (stereo not drawn)	n	n	n	95	n
CC1(C)Cc2c(c(N3CCOCC3)nc3sc4c(NN)ncnc4c23)CS1	n	x	x	97	n
O=C(NCC(c1cccnc1)N1CCN(c2ccccc2F)CC1)OCc1ccccc1 (stereo not drawn)	n	n	n	95.6	n

Source: PubChem BioAssay
